Results from PubChem BioAssay AID504433 (National Center for Advancing Translational Sciences (NCATS), 2011).
Inconclusive results are not listed. Calls of active or inactive are those of the source. The call rests on the fitted dose curve; in most records, active means well fitted inhibition curve with a large enough effect; inconclusive means small, poorly fitted or top-dose-only effect; inactive means flat fitted curve, though single readings scatter.

Experiment: Secondary Assay for lipid storage modulators: Cytotoxcity for probe SAR round 2
Conditions: Drosophila S3 cells viability, CellTiter-Glo ATP luminescence, 24 h; series mostly up to 46.1 µM
Text: NIH Molecular Libraries Probe Production Centers Network [MLPCN] NIH Chemical Genomics Center [NCGC] MLPCN Grant: 1 R03 MH085686-01 Assay Submitter (PI): Beller, Mathias; Max-Planck-Institut fur Biophysikalische Chemie, Germany. NCGC Assay Overview: Storing lipids as a reservoir for energy or the anabolism of elementary metabolites is a common feature of probably all cells and is conserved from bacteria to humans. The universal cellular lipid storage organelle is the so-called lipid storage droplet (LD). Although ubiquitous, LDs share a simple structure composed of a hydrophobic core that harbors the storage lipids, which is shielded by a droplet-specific phospholipid monolayer to which proteins are attached. The current model of LD biogenesis involves an incorporation of the lipid core into the membrane leaflets of the endoplasmic reticulum (ER) followed by a subsequent budding-like maturation of a LD, which ultimately pinches off. Once released, LD volume can increase by localized lipogenesis or fusion of existing droplet. Storage lipids are re-mobilized enzymatically by lipase activity. […]
Assay Protocol Summary: Cytotoxcity assay was performed with embryonic Drosophila S3 cells (Bloomington Drosophila Genomics Resource Center [DGRC]). […] Luminescence was detected on the Perkin Elmer ViewLux.

With `CCC/C=C/C/C=C/C=C/C=N/NN=O` the outcome was “inactive”.
